Rows were chosen to be rich in hits. Some 1.6% of all compounds tested hit in one or more screens of this group.
IkB signaling: IkB pathway inhibition in ABC-DLBCL cells; ABC-DLBCL IkBa-CBG/CBR dual luciferase ratio, 4 h; response scale: scaled: untreated 0%, proteasome inhibitor 100%; Potency, µM (top dose mostly 57.1 µM), for the others: top-dose IkBa stabilization activation; 0.04% of 110,000 active; active = well fitted curve in the direction sought with a large enough effect in the signal ratio, not every such curve was filed as active; inconclusive = small, poorly fitted or top-dose-only effect, or a change in a side signal; the % refers to the signal ratio;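 note: the direction sought is a rising ratio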
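Luminescence ratio of IκBα-fused green versus native red beetle luciferase in OCI-Ly3 cells, 4 h post-doxycycline with compound; red signal alone, scaled from basal (0%) to zero light (-100%), flagged nonspecific or cytotoxic effects.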
Imprint erasure: genomic imprint erasure induction | mouse ES Peg3-LacZ reporter, beta-gal luminescence, 40 h | Potency, µM (series often up to 60.7 µM), for the others: top-dose activity change, positive = activation, actives largely listed as activators | 0.02% of 110,000 active
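Each well holds 300 Peg3LacZ-Neo (maternal) female ES cells incubated 40 h at 37C, 5% CO2. LacZ is measured by BetaGlo luminescence, with AC50 and maximum efficacy derived from dose-response curves.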
p53ts 32C kill: kills p53ts cells at the permissive temperature | H1299-p53A138V at 32C, ATP luminescence viability, 24 h | Potency, µM (highest dose often 46.1 µM), for inactives: at the highest dose activity change, negative = cytotoxicity, most hits filed as cytotoxic | 0.93% of 130,000 active | AID 924;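 note: 0% = DMSO and -100% = full killing by reference compound; nearly all actives have a fitted effect of over 55% in size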
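H1299-p53 A138V cells (temperature-sensitive p53) exposed 24 h to up to 46 uM compound at 32C, where p53 is wild-type in conformation. Viability read as ATP luminescence and normalised to DMSO and 100 uM tamoxifen. AC50 fitted with the Hill equation.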
p53ts 39C kill: kills p53ts cells at the nonpermissive temperature; H1299-p53A138V viability at 39C, ATP luminescence, 24 h; Potency, µM (highest dose often 46.1 µM), without a hit: at the top dose activity change, negative = cell killing, hits mostly cytotoxic; 1.5% of 130,000 active; note: % is set by controls: 0 for no effect and ±100 for the full control effect; nearly all actives have a fitted effect of over 55% in size
* hit, by the source's call; ? = inconclusive; · = not tested or not shown; [ ] = dose if it differs, or a comment. Unless noted, calls come from the whole dose curve; as a rule, active = well fitted curve in the direction sought with a large enough effect; inconclusive = small, poorly fitted or top-dose-only effect, or another doubt; inactive = no such curve, though single readings can be large; an effect the other way counts as inactive or inconclusive. Potency is the fitted concentration of half-maximal effect.

SMILES	IkB signaling	Imprint erasure	p53ts 32C kill	p53ts 39C kill
c1ccc(-c2cccc(N3CC[C@@]4(CCCNC4)C3)c2)cc1	-0.4%[11.4 µM]	·	?	15.8µM*
CC1(C)CCC2=C(O1)c1ccccc1C(=O)C2=O	?	-78.7%	5.01µM*	5.01µM*
O=C(Nc1ccc2c(c1)OCCO2)c1cccnc1	-0.1%	-55.6%	?	-25.8%
CCOC(=O)c1cccc(NS(=O)(=O)c2cc(-c3cnc(C4CC4)o3)ccc2C)c1	?	-6.9%[10.9 µM]	23.5%	26.7%
CN1/C(=C\C(=O)c2cccs2)Sc2ccccc21	?	-86.2%	10µM*	10µM*
Oc1ccc(OCc2ccccc2)cc1	-9.5%[25.6 µM]	-49.6%[16.8 µM]	-10.7%[20.6 µM]	-17.6%[20.6 µM]
O=C1C=CC2=C3c4cc(O)c(O)cc4C[C@@]3(O)COC2=C1O	1.6%[11.4 µM]	·	·	·
COc1cc(OC)cc(C(=O)Nc2ccc3nc4c(c(Nc5ccc(OC)c(OC)c5)c3c2)CCCC4)c1	-3.9%	?	?	?
O=C(Nc1ccccc1C(F)(F)F)c1noc2c1CCCCC2	2.7%	-8.8%[10.9 µM]	12.6µM*	12.6µM*
O=C1c2ccc(O)c(O)c2C(=O)c2c(O)ccc(O)c21	·	-18.2%	?	5.01µM*
COc1ccc(-n2nc3cc(C)c(N)c(Br)c3n2)cc1	?	-28.4%	12.6µM*	12.6µM*
CC(C)(C)NC(=O)NC(=O)COc1ccccc1C#N	?	-68.9%	12.6µM*	12.6µM*
Cc1cc(C)cc(OCCCn2c(CCNC(=O)C3CCCCC3)nc3ccccc32)c1	?	-14.8%[10.9 µM]	-7.8%	?
CC(=O)c1cccc(NC(=O)c2nc3ccccc3n(C)c2=O)c1	?	-44.9%[10.9 µM]	2.24µM*	1.58µM*
COc1cc(SC)ccc1C(=O)Nc1ccc2c(c1)OCCO2	?	-73.6%	10µM*	12.6µM*
CCOc1ccc(NC(=O)c2sc3nc4c(cc3c2N)CCCCCC4)cc1	-0.9%	-7.9%[10.9 µM]	?	12.6µM*
c1ccc2sc(SCN(C3CCCCC3)C3CCCCC3)nc2c1	1.6%[11.4 µM]	-3.9%[10.9 µM]	-1.7%[9.22 µM]	-1.4%[9.22 µM]
Oc1ccc(NCc2ccc(OCc3ccccc3)cc2)cc1	?	-53.7%[10.9 µM]	?	20µM*
CNC(=O)CCc1nc(-c2ccc(C(C)(C)C)cc2)no1	1.8%	-26.4%	12.6µM*	?
CC(C)(C)c1ccc(OCC(=O)NCC2(N3CCOCC3)CCCCC2)cc1	?	-11.1%[10.9 µM]	?	15.8µM*
COC(=O)[C@@]1(Cc2ccc(OC)cc2)[C@@H]2C(=CC(=O)[C@H]2CC(=O)C(=O)N(C)C)CN1C(=O)c1ccccc1	·	-25.2%	65.6%	134.3%
Nc1nc(Nc2cccc(F)c2)nc2ccccc12	0.0%	-85.6%	?	12.6µM*
O=C(CSc1nnc2[nH]c(=O)cc(-c3ccccc3)n12)Nc1ccc(F)cc1F	5.9%	3.7%[10.9 µM]	?	3.16µM*
CN(C)CCNC(=O)C1CCN(Cc2cc3ccccc3n2Cc2ccccc2)CC1	-2.0%	-9.0%[10.9 µM]	?	12.6µM*
CSc1ccc(CCNC(=O)C(C)n2nc(C)c3sc4ccccc4c3c2=O)cc1 (configuration not stated)	-3.3%	-34.2%[10.9 µM]	10µM*	10µM*
SMILES	IkB signaling	Imprint erasure	p53ts 32C kill	p53ts 39C kill
CN(C)CCCNC(=O)c1ccc(Cc2nc3ccccc3[nH]2)cc1	·	·	-1.8%	3.1%
CCN(CCO)C[C@H]1CCC[C@H]2CCCC[C@@H]21	1.6%[11.4 µM]	-14.2%[10.9 µM]	1.7%[9.22 µM]	13.3%[9.22 µM]
COC(=O)CNc1c(-c2ccccn2)nc2ccc(Br)cn12	16.0%	-90.3%	15.8µM*	12.6µM*
COc1ccccc1NC(=O)CN1CCN(CC(=O)Nc2ccc3c(c2)OCCO3)CC1	?	-6.7%	9.5%	25.1µM*
COc1ccc(-c2nnc(Nc3nc4c(OC)cccc4s3)o2)cc1	?	-18.8%	?	12.6µM*
O=C(Nc1ccc2c(c1)OCO2)c1noc2c1CCCCC2	?	-75.2%	15.8µM*	15.8µM*
O=C(Nc1ccc2c(c1)OCO2)C1CCCN(c2nc3ccccc3s2)C1 (configuration not stated)	?	-73.2%	20µM*	?
COc1ccc(NC(=O)CSc2nnc(NC(=O)NC3CCCCC3)s2)cc1OC	?	-8.2%[10.9 µM]	10µM*	7.94µM*
O=C(CSc1nc(=O)[nH]c2c1CCCC2)NCc1ccc(Cl)cc1	-1.1%	2.8%[10.9 µM]	-7.8%	-12.5%
Cc1ccc(Cl)cc1N(C)C(=O)c1cc2ccc3cccnc3c2[nH]1	?	16.9%[10.9 µM]	19.0%	25.1µM*
C[C@@]12CCC(=O)C=C1CC[C@H]1[C@@H]2[C@@H](O)C[C@]2(C)[C@@H]1CC[C@@]2(O)C(=O)COC(=O)C1CCCC1	7.9%[11.4 µM]	·	5.8%[9.22 µM]	21.5%[9.22 µM]
COc1ccc(OC)c(NC(=O)c2nc(S(=O)(=O)Cc3ccc(F)cc3)ncc2Cl)c1	-1.6%	-35.5%[10.9 µM]	?	10µM*
CCc1nn(CC(=O)NCc2ccccc2)c(=O)c2cccn12	-1.6%	-15.6%[10.9 µM]	-24.2%	20µM*
CC(=O)O[C@@H]1CC[C@]2(C)C(=C[C@@H]([C@@H]3C=C4C[C@@H](OC(C)=O)CC[C@]4(C)C4=C3[C@H]3C[C@@H]5O[C@@]6(CC[C@H](C)CO6)[C@@H](C)[C@@H]5[C@@]3(C)CC4)C3=C2CC[C@@]2(C)[C@H]4[C@@H](C)[C@]5(CC[C@H](C)CO5)O[C@@H]4C[C@H]32)C1	-0.5%[11.4 µM]	?	9.0%[9.22 µM]	-2.5%[9.22 µM]
COc1ccc(NC(=O)CSc2nncs2)cc1OC	-0.5%	-0.3%	-0.3%	-3.9%
CN1CCN(c2ccnc(-c3ccc(N(C)C)cc3)n2)CC1	-1.1%[11.4 µM]	-7.6%	-7.6%	-11.0%
O=C(Nc1ccc2c(c1)OCO2)c1ccc(Br)s1	?	-45.6%	12.6µM*	?
COc1ccc(OC)c(-c2cc(C(=O)NCCc3ccccc3)c3c(-c4ccc(C)cc4)[nH]nc3n2)c1	1.6%	-6.5%[10.9 µM]	-0.5%	-18.3%
CN(C)c1nc(N)nc(CSc2nc3cc(Cl)ccc3o2)n1	-2.2%	-20.4%	-9.3%	9.9%
O=C1CC(c2ccccc2)Cc2nc(NCc3ccco3)ncc21 (configuration not stated)	7.7%	-62.4%	6.31µM*	7.94µM*
COc1ccccc1C(=O)Nc1ccc2c(c1)OCO2	2.0%	-63.4%	?	?
O=c1[nH]ncc2ccccc12	?	-3.4%	6.1%[1.84 µM]	1.7%
Nc1c(C(=O)Nc2ccc(C(=O)O)cc2)sc2nc3c(cc12)CCCC3	?	-10.4%[10.9 µM]	?	?
COc1ccc(-n2ncc3c(NC(C)C)ncnc32)cc1	·	·	12.6µM*	12.6µM*
CCOc1cc(/C=N/NC(=O)c2cc(-c3cccc(OC)c3)n[nH]2)ccc1O	·	·	2.9%	-4.4%
SMILES	IkB signaling	Imprint erasure	p53ts 32C kill	p53ts 39C kill
Cn1c(=O)c2[nH]c(CS(=O)(=O)Cc3nc4c([nH]3)c(=O)n(C)c(=O)n4C)nc2n(C)c1=O	1.3%[11.4 µM]	-9.7%[10.9 µM]	-0.3%[9.22 µM]	-5.1%[9.22 µM]
CCOc1cccc(C2Oc3nc(SC)nnc3-c3ccccc3N2C(C)=O)c1OC (configuration not stated)	-2.4%	-3.0%[10.9 µM]	5.0%	-4.5%
CC(C)(C)c1cc(O)c(C(C)(C)C)cc1O	1.0%	-9.6%	-18.4%	3.3%
CC(Cc1ccc(O)c(O)c1)(NN)C(=O)O (configuration not stated)	·	5.5%	-8.7%	5.8%
O[C@@H](c1cc(C(F)(F)F)nc2c(Cl)cc(Cl)cc12)C1CCCCN1 (some centres not stated)	·	17.8%[10.9 µM]	·	·
Cc1ccc2cc(/C=N/Nc3nc4ccccc4[nH]3)c(Cl)nc2c1	·	·	·	3.55µM*
COc1ccc(-n2ncc3c(NCCCOC(C)C)ncnc32)cc1	?	-4.4%[10.9 µM]	-6.5%	?
